# Measured values published in PubChem BioAssay (NCATS).
# Results filed as inconclusive are left out. Unmarked numbers belong to inactive results. Activity calls are given as the source filed them. Calls follow the shape of the dose curve; as a rule, active = well fitted inhibition curve with a large enough effect; inconclusive = small, poorly fitted or top-dose-only effect; inactive = flat fitted curve, though single readings scatter. *1 amine or outer side, *2 acyl side, *3 side chain or, on linkers, in order; H or OH if unused. Where a SMILES comes first, the peptide text is derived from it. Bridges are numbered along the chain shown (N, C = ends). [ ]: non-standard residue; d: D form. The star is where a group is joined. ξ: configuration not given here. X10 = NC1=NCCC(C(N[*:1])C(=O)[*:2])N1; ΔAla(3-NHCONH2) = NC(=O)NC=C(N)C(=O)O; ξβ3hOrn = NCCCC(N)CC(=O)*; Dap = NC[CH](N)C(=O)O
# Tests used:
# Assay in all cases: Cytotoxic Profiling of Annotated Libraries Using Quantitative High-Throughput Screening (AID 1296008); also: nearly all actives have a fitted effect of over 60% in size
# Conditions in all cases: Five cell lines viability, CellTiter-Glo ATP luminescence, 48-72 h; max response: active compounds read low
# CRL-7250 = normal cell line; test system: CRL-7250
# Summary of the method: (§1)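 Compounds were pin-transferred onto cells and incubated 48 or 72 hr at 37 degree Celsius, 95% humidity. CellTiter-Glo was added, plates sat 10 min at room temperature, then ATP-coupled luminescence was imaged as the viability read-out.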
# HEK293 = test system: HEK293
# Summary of the method: as §1
# HaCat = test system: HaCat
# Summary of the method: as §1
# KB-3-1 = test system: KB-3-1
# Summary of the method: as §1
# % is scaled to controls: 0 for no effect and ±100 for the full control effect; potency is read from the fitted curve at half-maximal effect.
smiles,measurement,setting,value
OC1(c2ccc(Cl)cc2)CCNCC1,max response,CRL-7250,-0.911%
same,outcome,HEK293,inactive
same,outcome,HaCat,inactive
COCCOCC(OC)OC,max response,CRL-7250,-5.92%
same,max response,HEK293,-49.7%
same,outcome,HaCat,inactive
CC(=O)O[C@@H]1CC2C3CCc4cc(OC(=O)c5ccccc5)ccc4C3CCC2(C)[C@H]1OC(C)=O (stereo not given in full),max response,CRL-7250,-8.96%
same,outcome,HEK293,inactive
same,outcome,HaCat,inactive
Cc1ccc(-c2ccccc2C#N)cc1,max response,CRL-7250,2.16%
same,outcome,HEK293,inactive
same,outcome,HaCat,inactive
O=C(c1ccco1)N1CCNCC1,max response,CRL-7250,-10.9%
same,outcome,HEK293,inactive
same,outcome,HaCat,inactive
CCCCOCCOC(=O)c1cccnc1,outcome,CRL-7250,inactive
same,outcome,HEK293,inactive
same,max response,HaCat,-21.3%
O=C(O)Cn1c(=O)n(Cc2ccc(Br)cc2F)c(=O)c2ccc(Cl)cc21,outcome,CRL-7250,inactive
same,outcome,HEK293,inactive
same,max response,HaCat,0.662%
COC(=O)/C=C\C(=O)OC,max response,CRL-7250,-5.33%
same,outcome,HEK293,inactive
same,outcome,HaCat,inactive
O=c1[nH]c2ccccc2c(=O)n1CCCl,max response,CRL-7250,-4.5%
same,max response,HEK293,-6.35%
same,outcome,HaCat,inactive
Oc1ccccc1-c1nnco1,outcome,CRL-7250,inactive
same,outcome,HEK293,inactive
same,outcome,HaCat,inactive
COC(=O)c1cc(Cl)c(NC(C)=O)cc1OC,max response,CRL-7250,2.72%
same,max response,HEK293,-2.05%
same,outcome,HaCat,inactive
O=[N+]([O-])c1cncn1CCN1CCOCC1,outcome,CRL-7250,inactive
same,max response,HEK293,3.5%
same,max response,HaCat,-14.4%
CC1(C)OC(=O)Nc2ccc(Br)cc21,outcome,CRL-7250,inactive
same,outcome,HEK293,inactive
same,outcome,HaCat,inactive
CCOC(=O)C(O)c1ccccc1 (stereo not given),outcome,CRL-7250,inactive
same,outcome,HEK293,inactive
same,outcome,HaCat,inactive
CCc1cc(S(=O)(=O)O)c2cc(C(C)C)cccc1-2,max response,CRL-7250,4.56%
same,max response,HEK293,-0.992%
same,max response,HaCat,0.42%
Nc1nnnn1-c1ccccc1,max response,CRL-7250,-0.0528%
same,max response,HEK293,-1.05%
same,max response,HaCat,-26.2%
Cc1cc2nc3ccc(=[N+](C)C)cc-3sc2cc1N,Potency,CRL-7250,9440 nM (active)
same,Potency,HEK293,422 nM (active)
same,Potency,HaCat,6680 nM (active)
Cc1c(N)cccc1C(F)(F)F,outcome,CRL-7250,inactive
same,outcome,HEK293,inactive
same,outcome,HaCat,inactive
CC(=O)c1cc2ccccc2s1,max response,CRL-7250,-0.976%
same,max response,HEK293,-8.14%
same,max response,HaCat,-0.924%
CCCCOC(=O)CCCCCCCCC(=O)OCCCC,max response,CRL-7250,0.0544%
same,max response,HEK293,1.21%
same,max response,HaCat,-1.87%
COCCc1ccccn1,max response,CRL-7250,-7.75%
same,max response,HEK293,-0.362%
same,outcome,HaCat,inactive
C#CC(C)(CC)OC(=O)c1ccccc1C(=O)O (stereo not given),max response,CRL-7250,-9.5%
same,max response,HEK293,4.2%
same,max response,HaCat,-2.23%
CCCC(CCC)(C(=O)OCC)C(=O)OCC,max response,CRL-7250,-5.21%
same,max response,HEK293,2.87%
same,outcome,HaCat,inactive
NCCCC(N)CC(=O)NCC1NC(=O)C(CO)NC(=O)C(N)CNC(=O)C(C2CCN=C(N)N2)NC(=O)C(=CNC(N)=O)NC1=O (stereo not drawn) (H-[Dap]S[Dap](ξβ3hOrn)[ΔAla(3-NHCONH2)][X10]; lactam 1-C; configuration not given here),max response,CRL-7250,-12.1%
same,max response,HEK293,-7.39%
same,max response,HaCat,-10.9%
CC(C)(Oc1ccc(Cl)cc1)C(=O)OCCCOC(=O)C(C)(C)Oc1ccc(Cl)cc1,max response,CRL-7250,-5.16%
same,max response,HEK293,-15.3%
same,max response,HaCat,-1.93%
C[C@]12CCC(=O)C=C1CC[C@@H]1[C@@H]2[C@@H](O)C[C@@]2(C)[C@H]1CC[C@]2(O)C(=O)COC(=O)CCC(=O)O,max response,CRL-7250,-0.174%
same,max response,HEK293,3.66%
same,max response,HaCat,-3.29%
same,max response,KB-3-1,-0.87%
OC[C@]1(O)OC[C@@H](O)[C@H](O)[C@@H]1O,max response,CRL-7250,-7.2%
same,outcome,HEK293,inactive
same,max response,HaCat,-0.702%
same,max response,KB-3-1,-6.46%
C1N2CN3CN1CN(C2)C3,outcome,CRL-7250,inactive
same,outcome,HEK293,inactive
same,max response,HaCat,-1.63%
COC(=O)c1cc(Cl)ccc1OC,max response,CRL-7250,-7.71%
same,outcome,HEK293,inactive
same,outcome,HaCat,inactive
CCOc1ncc(F)c(=O)[nH]1,outcome,CRL-7250,inactive
same,max response,HEK293,-0.0366%
same,outcome,HaCat,inactive
CC[C@@]1(O)C(=O)OCc2c1cc1n(c2=O)Cc2c-1nc1ccccc1c2/C=N/OC(C)(C)C,Potency,CRL-7250,1190 nM (active)
same,Potency,HEK293,21.1 nM (active)
same,Potency,HaCat,42.2 nM (active)
NC(=O)NC1N=C([O][Al])NC1=O (stereo not given),outcome,CRL-7250,inactive
same,outcome,HEK293,inactive
same,max response,HaCat,3.4%
C1=CC2C3C=CC(C3)C2C1 (stereo not given),outcome,CRL-7250,inactive
same,outcome,HEK293,inactive
same,max response,HaCat,-9.73%
same,max response,KB-3-1,-6.71%
CC(=O)/C=C/C=C1/C2CCC(C2)C1(C)C (stereo not given),max response,CRL-7250,-8.75%
same,max response,HEK293,-13.1%
same,max response,HaCat,-7.21%
